The list is not random: actives were taken first. Their share in the collection is about 19%.
DT40 TDP1 no CPT – qHTS for Inhibitors of human tyrosyl-DNA phosphodiesterase 1 (TDP1): qHTS in cells in absence of CPT; DT40 Tdp1-/- hTDP1 cells, no CPT, ATP luminescence, 48 h; Potency, µM (titrated, usually from 46.2 µM), without a hit: at the highest dose activity change, negative = growth inhibition, usual class: inhibitors; 420,000 compounds, 15% hits; AID 686978, 2013; further: nearly all actives have a fitted effect of over 55% in size
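No-CPT arm: Tdp1-/-;hTDP1 DT40 cells (400/well) plus compounds, incubated ≥48 hr at 37 °C. Readout CellTiter-Glo luminescence.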
HT1080NT lethal – kills 2HG-producing HT-1080-NT fibrosarcoma cells. HT-1080-NT fibrosarcoma viability, CellTiter-Glo ATP luminescence, 48 h. Potency, µM (doses to about 46.1 µM), inactives show at the top dose activity, negative = less viability, usual class: cytotoxic. 360,000 compounds, 1.6% hits;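 further: NT is the 2HG producing partner of a matched IDH1 knockdown line; 0% = DMSO-treated cells and -100% = media-only wells without cells; nearly all actives have a fitted effect of over 55% in size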
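Compounds were tested in concentration-response format on HT-1080-NT cells for 48 hours at 37 degrees C. Cell viability came from CellTiter-Glo luminescence; curves were classified by r2, response magnitude and activity.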
KB-V1 cytotox – kills drug-selected multidrug resistant KB-V1 cells; KB-V1 MDR cells viability, CellTiter-Glo, 72 h; Potency, µM (highest dose often 46.1 µM), hits mostly cytotoxic; 400,000 compounds, 3.4% hits; further: nearly all actives have a fitted effect of over 60% in size
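Cytotoxicity toward P-gp-expressing KB-V1 cells was determined as loss of CellTiter-Glo luminescence after 72 h at 37 degrees C. Compounds were tested in quantitative HTS format across a concentration range, with curves fitted to normalized data.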
TDP1 cell CPT – DT40-hTDP1 cell growth loss with CPT | chicken DT40 Tdp1-/-;hTDP1 cells + 20 nM CPT, ATP luminescence, 48 h | Potency, µM (highest dose often 46.2 µM), inactives show at the top dose activity change, negative = growth inhibition, most hits filed as inhibitors | 420,000 compounds, 12% hits | AID 686979; further: nearly all actives have a fitted effect of over 55% in size
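Chicken DT40 Tdp1-/- cells stably complemented with human TDP1 were seeded at 400 cells/well in medium containing 20 nM camptothecin, exposed to pin-transferred compounds, and grown at 37 °C for at least 48 hr. Viability was read as ATP luminescence.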
KB-3-1 cytotox – KB-3-1 parental cell cytotoxicity | 400,000 compounds, 1.4% hits | Potency, µM (series often up to 46.1 µM), hits mostly cytotoxic | KB-3-1 viability, CellTiter-Glo ATP luminescence, 72 h | AID 1347075; further: nearly all actives have a fitted effect of over 60% in size
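Screening of KB-3-1 cells (DMEM, 10% FBS, phenol-red free) ran from lowest to highest compound concentration; after 72 h at 37 °C viability was read luminescently and curves fitted.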
HT1080 IDH1KD tx – toxicity to HT-1080 IDH1 knockdown cells (counter line); HT-1080 IDH1 knockdown viability, ATP luminescence, 48 h; Potency, µM (titrated, usually from 46.1 µM), for the others: top-dose activity, negative = toxicity, usual class: cytotoxic; 360,000 compounds, 2% hits; AID 686971;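 further: 0% = DMSO wells and -100% = cell-free medium wells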
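After a 2 h attachment period, IDH1KD HT-1080 cells took pin-transferred compound for 48 h at 37 °C; ATP-based luminescence after 10 min room-temperature reagent incubation reported viability.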
An asterisk follows results filed as active; i = inactive; ? = inconclusive; . = no result given. The call rests on the fitted dose curve; in most records, active means well fitted curve in the direction sought with a large enough effect; inconclusive means small, poorly fitted or top-dose-only effect, or another doubt; inactive means no such curve, though single readings can be large; an effect the other way counts as inactive or inconclusive. Unless noted, on the % scale 0 is the no-effect control and ±100 the full control effect; potency means the concentration at half of the fitted maximal effect.

SMILES	DT40 TDP1 no CPT	HT1080NT lethal	KB-V1 cytotox	TDP1 cell CPT	KB-3-1 cytotox	HT1080 IDH1KD tx
CCc1ccc(C(=O)CSc2nc(-c3ccccc3)nc3c2CCCC3)cc1	-11%	.	i	4%	i	.
O=C(CCC(=O)c1cccs1)NNC(=O)c1cccc(Cl)c1	23µM*	-15%	i	?	i	-5%
Cc1sc2ncnc(N3CCN(c4ncccn4)CC3)c2c1C	?	-23%	?	23µM*	i	-27%
CC(=O)Nc1ccc(S(=O)(=O)NNc2cccc(C)c2)cc1	?	-30%	i	23µM*	?	-17%
COc1ccc(NC(=O)N(CCCN(C)C)Cc2cc3cc(OC)ccc3[nH]c2=O)cc1	-23%	1%	i	?	i	-6%
S=c1ccss1	?	.	.	-13%	.	.
CCC(C)n1c(=N)c(C(=O)NC2CCCCC2)cc2c(=O)n3ccccc3nc21 (centres undefined)	16µM*	.	i	?	i	.
N#Cc1sc2nc(N3CCCCC3)c3c(c2c1N)CCCC3	?	?	7.3µM*	-23%	?	?
Cc1nc2c(C(=O)N3CCN(C)CC3)cnn2c(C)c1Cc1ccc(Cl)cc1	-9%	-3%	i	-19%	i	-6%
CC(=O)N1CCN(c2ccc(NCc3ccc(F)cc3)cc2)CC1	3%	9%	i	-20%	i	5%
CCN(CC)C(=O)c1sc(NC(=O)C(C)Sc2nc(-c3ccccc3)cc(C(F)(F)F)n2)c(C(=O)OC)c1C (centres undefined)	7.3µM*	.	.	7.3µM*	.	.
Cc1cccc(C)c1-n1nnnc1C(c1ccccc1OC(F)(F)F)N1CCN(C/C=C/c2ccccc2)CC1 (centres undefined)	21µM*	-24%	?	?	i	?
COc1ccc(NC2=CC(c3ccccc3)N(c3ccc(OC)cc3)C2=O)cc1 (centres undefined)	8.2µM*	0%	i	?	i	?
CCOC(=O)N1c2ccccc2Sc2ccccc21	?	-3%	i	-11%	i	-11%
Cc1ccnc(NC(=S)NC(=O)/C=C/c2ccco2)c1	9.2µM*	?	8.2µM*	10µM*	10µM*	?
Cc1ccc2cc(N)ccc2n1	-7%	9%	i	4%	i	7%
COc1ccccc1-c1nnc(SCC(=O)Nc2ccccc2F)o1	21µM*	.	i	21µM*	i	.
CCOC(=O)c1nnn(-c2nonc2-n2cccc2)c1-c1cccc([N+](=O)[O-])c1	?	1%	i	-14%	i	-11%
Cc1noc(C)c1-c1cc(NCc2ccccc2)ncn1	23µM*	.	.	?	.	.
O=C(NCc1ccc(Cl)cc1)C(=O)N/N=C/c1ccc(Br)cc1	-1%	1%	i	-20%	i	-6%
CCCC1NC(=O)c2cccnc2-n2c1nc1ccc(Cl)cc1c2=O (centres undefined)	-4%	13%	i	9%	i	-1%
CCc1nn2c(=O)cc(CSCC(=O)Nc3ccccc3Cl)nc2s1	10%	-2%	i	14%	i	1%
O=[N+]([O-])c1c(NCCCO)cc(Sc2ccc(Cl)cc2)c2nonc12	1.5µM*	2%	i	1.3µM*	?	-2%
COc1ccccc1N1CCN(C(CNC(=O)C(=O)NCCc2ccccc2)c2cccnc2)CC1 (centres undefined)	8.2µM*	.	?	10µM*	?	.
CSc1ccc(NC(=O)Nc2cccn(Cc3ccccc3)c2=O)cc1	?	?	3.7µM*	0%	8.2µM*	?
SMILES	DT40 TDP1 no CPT	HT1080NT lethal	KB-V1 cytotox	TDP1 cell CPT	KB-3-1 cytotox	HT1080 IDH1KD tx
Cc1occc1C(=O)N/N=C/c1c[nH]c2ccccc12	-7%	-15%	i	-7%	i	-11%
COc1cc(OC)c(/C=C/c2cc3ccccc3c[n+]2C)c(OC)c1	1µM*	.	i	0.5µM*	0.92µM*	.
COc1cc(NC(=O)CN2CCN(CC(=O)Nc3ccccc3OC)CC2)cc(OC)c1	?	-6%	i	16µM*	i	-3%
COc1ccc(/C=N/NC(=O)c2ccc(F)cc2)cc1CN1CCc2cc(OC)c(OC)cc2C1C (centres undefined)	18µM*	?	i	?	i	?
COCCN1CCc2nc(SCC(=O)Nc3ccc(C)c(Cl)c3)[nH]c(=O)c2C1	-29%	.	?	0%	i	.
CC1c2ccccc2CN1NC(=O)c1ccc(Cl)c(S(N)(=O)=O)c1 (centres undefined)	5%	.	.	-2%	.	.
COC(=O)N/N=C/c1ccc(OS(=O)(=O)c2ccc(C)cc2)c(OC)c1	?	1%	i	-19%	i	-2%
CCN1CCN(C(=O)c2cccc(OC3CCN(S(=O)(=O)N(C)C)CC3)c2)CC1	9%	-1%	.	2%	.	2%
Cc1onc(-c2ccccc2Cl)c1C(=O)NCc1nc(-c2ccc(C(F)(F)F)cc2)no1	15µM*	-10%	?	?	i	?
COc1ccccc1CNCC(=O)Nc1cc(S(=O)(=O)N2CCOCC2)ccc1Cl	16µM*	3%	?	?	i	11%
COc1ccc(CC(N)c2csc(NC(=O)c3ccccc3)n2)cc1 (centres undefined)	?	-25%	i	?	i	-23%
CCOc1ccc(NC(=O)CSC2=Nc3ccccc3C3=NC(CC(=O)NCc4ccccc4OC)C(=O)N23)cc1 (centres undefined)	?	.	i	?	i	.
Cc1ccc2c(CC(=O)NNC(=O)c3ccccc3O)coc2c1	26µM*	?	i	?	?	?
O=C(Nc1cccc2ccccc12)/C(=C/c1ccc([N+](=O)[O-])cc1)NC(=O)c1ccccc1	21µM*	-3%	4.6µM*	8.2µM*	i	-10%
CCn1c(CNC(=O)c2cccc(C)c2)nnc1SCC(=O)NC1=NCCS1	?	-1%	i	2%	i	11%
O=C(NCc1cccnc1)C(=O)Nc1nc(C23CC4CC(CC(C4)C2)C3)cs1	16µM*	23%	i	?	i	-11%

Assay outcomes as filed in PubChem.
